Reference: PubChem BioAssay (NCATS)
“And” between values parts separate entries of the source, which are not always exact repeats. Identical values can stand only once. Inconclusive results are not listed. The source made the active and inactive calls. Unless noted, the call rests on the fitted dose curve; in most records, active means well fitted curve in the direction sought with a large enough effect; inconclusive means small, poorly fitted or top-dose-only effect, or another doubt; inactive means no such curve, though single readings can be large; an effect the other way counts as inactive or inconclusive.

Tests used:
[1] = target: Cellular tumor antigen p53 (Homo sapiens) (UniProt P04637); assay: Primary qHTS for small molecule compounds that upregulate eGFP-tagged delta133p53alpha (in N-terminal) cells. (AID 2060322); settings: NCI-H358 eGFP-delta133p53alpha fluorescence, 24 h; activation: stronger effect = higher value; further: nearly all actives have a fitted effect of over 75% in size; further: potency means the concentration at half of the fitted maximal effect;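 on activation: series mostly up to about 56 µM; 0% = DMSO vehicle and 100% = reference activator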
Procedure, shortened: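 NCI-H358 cells pre-induced 24 h with 10 ng/ml doxycycline to express N-terminal eGFP-delta133p53alpha, then dosed 24 h at 37C without doxycycline; fixed, Hoechst-stained, GFP intensity by laser scanning cytometry, normalized to DMSO (0%) and 57.5 uM 5-azacytidine (100%).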

[2] = target: Aldehyde dehydrogenase, mitochondrial (Homo sapiens) (UniProt P05091); assay: qHTS for Inhibitors of the Aldehyde Dehydrogenase Family (ALDH2) Primary screen (AID 2061308);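 further: plate controls were vehicle for no effect and reference inhibitor for full effect; nearly all actives have a fitted effect of over 55% in size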
[3] = target: Retinaldehyde dehydrogenase 3 (Homo sapiens) (UniProt P47895); assay: qHTS for Inhibitors of the Aldehyde Dehydrogenase Family (ALDH1A3) Primary screen (AID 2061315);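 further: plate controls were DMSO vehicle for no effect and reference inhibitor for full effect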
[4] = BET inhibitor-based combinations targeting novel dependencies in MECOM-rearranged (r) AML: SET-2 cell line (AID 2202231); settings: SET-2 AML cells viability, CellTiter-Glo luminescence, 48 h; viability: stronger effect = lower value, concentration not given here; further: nearly all actives have a fitted effect of over 35% in size; further: potency means the concentration at half of the fitted maximal effect;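 on viability: plate controls were DMSO treated cells for no effect and wells without cells for full effect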
Procedure, shortened: (§1)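 Each compound was tested at eleven concentrations on cells seeded at 500/well. After two days' incubation, ATP-based luminescence reported viability; responses relative to DMSO and blank wells yielded AUC and cell-line-centred Z-AUC.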

[5] = BET inhibitor-based combinations targeting novel dependencies in MECOM-rearranged (r) AML: OCI-AML3 cell line (AID 2202232); settings: Potency: OCI-AML3 viability; further: nearly all actives have a fitted effect of over 35% in size; further: potency means the concentration at half of the fitted maximal effect
Procedure, shortened: as §1

[6] = BET inhibitor-based combinations targeting novel dependencies in MECOM-rearranged (r) AML: HNT-34 cell line (AID 2202234); further: nearly all actives have a fitted effect of over 35% in size; further: potency means the concentration at half of the fitted maximal effect
Procedure, shortened: (§2)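 First, 500 cells per well were seeded; next, drugs were pinned as 11-point doses; then plates sat 48 hr in the incubator; finally CellTiter-Glo was added and luminescence read, with AUC and Z-AUC computed.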

[7] = BET inhibitor-based combinations targeting novel dependencies in MECOM-rearranged (r) AML: AML-191 cell line (AID 2202236; further: nearly all actives have a fitted effect of over 35% in size; further: potency means the concentration at half of the fitted maximal effect)
Procedure, shortened: as §1

[8] = BET inhibitor-based combinations targeting novel dependencies in MECOM-rearranged (r) AML: AML-194 cell line (AID 2202237; further: nearly all actives have a fitted effect of over 40% in size; further: potency means the concentration at half of the fitted maximal effect)
Procedure, shortened: as §1

[9] = BET inhibitor-based combinations targeting novel dependencies in MECOM-rearranged (r) AML: MV-4-11 cell line (AID 2202233); further: nearly all actives have a fitted effect of over 45% in size; further: potency means the concentration at half of the fitted maximal effect
Procedure, shortened: as §2

[10] = BET inhibitor-based combinations targeting novel dependencies in MECOM-rearranged (r) AML: UCSD-AML1 cell line (AID 2202235); further: nearly all actives have a fitted effect of over 40% in size; further: potency means the concentration at half of the fitted maximal effect
Procedure, shortened: as §2

[11] = target: Aldehyde dehydrogenase 1A1 (Homo sapiens) (UniProt P00352); assay: qHTS for Inhibitors of the Aldehyde Dehydrogenase Family (ALDH1A1) Confirmatory screens (AID 2061316); further: potency means the concentration at half of the fitted maximal effect; nearly all actives have a fitted effect of over 65% in size
[12] = target: Cellular tumor antigen p53 (Homo sapiens) (UniProt P04637); assay: Primary qHTS for small molecule compounds that upregulate eGFP-tagged delta133p53alpha (in C-terminal) cells. (AID 2060324);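 further: 0% = DMSO wells and 100% = 57.5 µM 5-azacytidine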
Procedure, shortened: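 NCI-H358 cells with doxycycline-inducible D133p53a-eGFP (C-terminal tag), pre-induced 24 h with 100 ng/ml doxycycline, plated 800/well in doxycycline-free medium and treated 24 h at 37 °C with compound titrations. Cells were then fixed and Hoechst-stained, and GFP intensity was read by laser scanning cytometry.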

[13] = target: Aldehyde dehydrogenase, mitochondrial (Homo sapiens) (UniProt P05091); assay: qHTS for Inhibitors of the Aldehyde Dehydrogenase Family (ALDH2) Validation screens (AID 2061302; active means well fitted inhibition curve with a large enough effect; title and protocol of this record describe different tests;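 further: plate controls were DMSO vehicle for no effect and maximal DPI positive control response for full effect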)

Sequence of Cellular tumor antigen p53 (Homo sapiens) (P04637 whole entry, looked up): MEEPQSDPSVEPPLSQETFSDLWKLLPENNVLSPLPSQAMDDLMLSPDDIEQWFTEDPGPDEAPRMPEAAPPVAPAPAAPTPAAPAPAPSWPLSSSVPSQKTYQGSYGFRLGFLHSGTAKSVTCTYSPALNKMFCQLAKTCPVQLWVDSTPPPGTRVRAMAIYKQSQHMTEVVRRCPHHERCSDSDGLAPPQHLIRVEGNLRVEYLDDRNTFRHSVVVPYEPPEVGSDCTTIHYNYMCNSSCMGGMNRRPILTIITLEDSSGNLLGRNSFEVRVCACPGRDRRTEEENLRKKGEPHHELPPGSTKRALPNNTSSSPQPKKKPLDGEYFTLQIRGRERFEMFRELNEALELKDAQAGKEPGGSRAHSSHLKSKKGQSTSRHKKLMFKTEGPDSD

COc1cc(C)[nH]c(=O)c1CNC(=O)c1c(C)n([C@H](C)C2CCOCC2)c2ccccc12
inactive: activation [1] -8.11% | Potency [2] | Potency [3] | viability [4] 113% | Potency [5] | Potency [6] | Potency [7] | Potency [8]

COc1ccc(C(=O)c2c(C)n(CCN3CCOCC3)c3ccccc23)cc1
active: Potency [4] 8.33 µM | Potency [5] 3.72 µM | Potency [9] 2.63 µM | Potency [6] 2.35 µM | Potency [10] 1.86 µM | Potency [7] 2.63 µM | Potency [8] 1.48 µM
inactive: activation [1] 1.02%

O=C(O)CNC(=O)c1c(O)c2ccccc2n(Cc2ccccc2)c1=O
inactive: activation [1] -9.57% and 9.82% | Potency [2] | Potency [3] | Potency [5] | Potency [9] | Potency [6] | Potency [7]

CCC(C)/C=C(C)/C=C/C1=CC2=C(Cl)C(=O)C(C)(OC(C)=O)C(=O)C2=CO1 (stereo not given)
inactive: activation [1] -16% | Potency [3]

Cc1ccccc1-n1c(Cn2cnc3c(N)ncnc32)nc2cccc(C)c2c1=O
inactive: activation [1] 46.4% and -16.1% | Potency [2] | Potency [3] | viability [4] 110% | Potency [10]
active: Potency [9] 1.48 µM

CSCC[C@@H](NC(=O)[C@@H](Cc1ccccc1)NC(=O)CNC(=O)CNC(=O)[C@@H](N)Cc1ccc(O)cc1)C(=O)O
inactive: activation [1] 22.9% | viability [4] 119% | Potency [5] | Potency [9] | Potency [6] | Potency [7]

CN1CN(c2ccccc2)C2(CCN(CCCC(=O)c3ccc(F)cc3)CC2)C1=O
inactive: activation [1] 23.7% | Potency [3]
active: Potency [11] 22.5 µM

Cc1cccc(NC(=O)c2ccc(C(F)(F)F)cc2C(=O)O)n1
inactive: activation [1] 1% | Potency [2] | Potency [3]

O=C(O)CCCc1ccc(N(CCCl)CCCl)cc1
active: Potency [10] 2.95 µM
inactive: activation [1] 7.53% and 20.9% | Potency [9]

COc1cccc2c1C(=O)c1c(O)c3c(c(O)c1C2=O)C[C@@](O)(C(=O)CO)CC3OC1CC(N2CCOC(OC)C2)C(O)C(C)O1 (stereo not given in full)
active: Potency [1] 0.0276 µM | Potency [4] 0.0033 µM | Potency [5] 0.0047 µM | Potency [10] 0.0047 µM | Potency [7] 0.0053 µM | Potency [8] 0.0042 µM

C[N+](C)(C)CCOC(=O)CBr
inactive: Potency [12] | Potency [13]

COCC1(CO)C(=O)C2CCN1CC2 (stereo not given)
active: Potency [4] 26.3 µM | Potency [5] 4.68 µM | Potency [10] 5.25 µM | Potency [7] 10.5 µM
inactive: activation [1] -22.4%

N=c1c2c(-c3ccccc3)c(-c3ccccc3)n(Cc3ccccc3)c2ncn1C1CCC(O)CC1 (stereo not given)
inactive: activation [1] 11.7%
active: Potency [4] 1.32 µM | Potency [5] 8.33 µM | Potency [9] 0.742 µM | Potency [10] 1.32 µM | Potency [8] 4.68 µM
